Screening data deposited in PubChem by National Center for Advancing Translational Sciences (NCATS).
POLB inh: inhibitors of human DNA polymerase beta; Potency, µM (series often up to 114 µM), for the others: at the highest dose activity change, negative = inhibition, hits mostly inhibitors; P06746; Pol beta primer extension/strand displacement, fluorescence kinetic; actives 1.3% (n = 340,000); further: on the % scale 0 is the no-effect control and ±100 the full control effect
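Pol beta (10 nM) was preincubated with compound for 15 min at room temperature. The reaction was then started with 50 nM substrate and read immediately and after a further 10 min at room temperature.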
Pol kappa inh: DNA polymerase kappa (human) inhibition. purified Pol kappa, fluorescent DNA synthesis assay, 10 min. Potency, µM (highest dose often 107 µM), without a hit: top-dose activity, negative = inhibition, hits mostly inhibitors. actives 0.53% (n = 400,000); further: on the % scale 0 is the no-effect control and ±100 the full control effect
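Kinetic fluorescence screen: compound preincubated 15 min RT with 10 nM enzyme; 50 nM substrate (final) initiates; reads at 0/10 min.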
Pol eta inh: DNA polymerase eta (human) inhibition | Q9Y253 | recombinant Pol eta, fluorescent DNA replication assay | Potency, µM (highest dose often 114 µM), for the others: at the top dose activity change, negative = inhibition, actives largely listed as inhibitors | actives 1.2% (n = 390,000) | AID 588591; further: on the % scale 0 is the no-effect control and ±100 the full control effect
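Fluorescent replication assay: 50 nM final substrate added after a 15 min room-temperature compound preincubation with 10 nM enzyme. Signal taken at 0 min and again at 10 min.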
WRN helicase inh: blocks human WRN helicase; Q14191; WRN helicase unwinding, fluorescent forked duplex, kinetic; Potency, µM (highest dose often 114 µM), for the others: at the highest dose activity change, negative = inhibition, usual class: inhibitors; actives 0.46% (n = 360,000); AID 651768; further: on the % scale 0 is the no-effect control and ±100 the full control effect; nearly all actives have a fitted effect of over 55% in size
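Screening of the MLSMR collection measured strand separation of a quenched forked DNA duplex (100 nM) by 20 nM WRN with 2 mM ATP, all final. Compounds were preincubated with enzyme 15 min at room temperature.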
FEN1 inh: inhibitors of human flap endonuclease 1 | P39748 | Recombinant FEN1 flap cleavage, fluorescence, 15 min | Potency, µM (top dose mostly 114 µM), without a hit: at the top dose activity change, negative = inhibition, most hits filed as inhibitors | actives 0.35% (n = 390,000) | AID 588795; further: on the % scale 0 is the no-effect control and ±100 the full control effect; nearly all actives have a fitted effect of over 65% in size
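Enzyme 10 nM, 15 min RT preincubation with compound; start with substrate 50 nM final; reads at 0 and 15 min; qHTS titration, four-parameter Hill fit.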
Pol iota inh: inhibitors of human DNA polymerase iota; Q9UNA4; Pol iota fluorescent replication assay, 10 min; Potency, µM (titrated, usually from 115 µM), without a hit: at the highest dose activity, negative = inhibition, most hits filed as inhibitors; actives 1% (n = 390,000); AID 588590
Target sequence (Q9UNA4 whole entry, looked up): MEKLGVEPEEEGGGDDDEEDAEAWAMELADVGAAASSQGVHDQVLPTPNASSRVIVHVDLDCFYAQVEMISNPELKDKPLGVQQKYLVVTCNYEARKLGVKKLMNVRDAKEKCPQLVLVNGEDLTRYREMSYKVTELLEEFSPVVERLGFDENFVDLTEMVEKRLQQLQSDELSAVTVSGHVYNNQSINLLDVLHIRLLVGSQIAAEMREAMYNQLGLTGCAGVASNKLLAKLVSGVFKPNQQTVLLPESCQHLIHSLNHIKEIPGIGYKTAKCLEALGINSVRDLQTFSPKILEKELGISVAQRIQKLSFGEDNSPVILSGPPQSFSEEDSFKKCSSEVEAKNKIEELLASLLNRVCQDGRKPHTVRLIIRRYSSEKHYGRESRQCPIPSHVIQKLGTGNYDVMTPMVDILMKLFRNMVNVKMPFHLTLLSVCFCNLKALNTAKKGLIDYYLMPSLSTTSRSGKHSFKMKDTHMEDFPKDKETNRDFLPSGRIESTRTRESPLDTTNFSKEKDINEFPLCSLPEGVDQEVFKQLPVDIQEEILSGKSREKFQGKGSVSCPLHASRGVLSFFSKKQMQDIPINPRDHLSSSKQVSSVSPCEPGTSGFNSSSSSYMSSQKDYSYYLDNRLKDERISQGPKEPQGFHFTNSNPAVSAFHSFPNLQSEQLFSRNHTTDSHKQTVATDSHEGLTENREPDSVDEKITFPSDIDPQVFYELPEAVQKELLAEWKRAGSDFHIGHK
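Fluorescent replication assay read twice, at 0 min and 10 min after adding 50 nM (final) substrate. Enzyme (10 nM) and compounds were first incubated 15 min at room temperature; enzyme-free buffer wells were negative controls.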
* = called active by the depositor; ? = inconclusive; . = no result given; [ ] = dose if it differs, or a comment. Most compounds without a hit are left out; they make up all but 2.4% or so of the library. The call rests on the fitted dose curve; in most records, active means well fitted curve in the direction sought with a large enough effect; inconclusive means small, poorly fitted or top-dose-only effect, or another doubt; inactive means no such curve, though single readings can be large; an effect the other way counts as inactive or inconclusive. Potency means the concentration at half of the fitted maximal effect.

SMILES	POLB inh	Pol kappa inh	Pol eta inh	WRN helicase inh	FEN1 inh	Pol iota inh
O=C(CSc1nnnn1-c1ccc(O)cc1)NC1CCCCC1	9%	-18%	-25%	-1%[57.1 µM]	12%	58%
CCn1c(SCC(=O)NC(=O)NCc2ccco2)nc2sc(C)c(C)c2c1=O	20µM*	?	?	?	3%	28µM*
O=c1c(C(c2ccc(Cl)cc2)c2c(O)nc3n(c2=O)CCS3)c(O)nc2n1CCS2	-23%	?	89µM*	-9%[11.6 µM]	6%	?
COc1ccc(F)c(Cn2cnc3c(cnn3C(C)(C)C)c2=O)c1Cl	.	-10%	.	.	-10%	2%
O=C(O)c1ccc(N=Nc2c(O)[nH]c3ccc(Br)cc23)cc1	1%	-7%	?	-13%	-12%	-12%
CC(=O)c1cccc(NC(=O)c2c(C)nn(-c3ccc(F)cc3)c2-n2cccc2)c1	-1%	3%	-13%	.	10%	11%
COc1cc2nc(N3CCN(C)CC3)nc(NC3CCN(C)CC3)c2cc1OC	.	-11%	.	.	?	-14%
O=C(O)CCn1c2c(c3ccccc31)C[C@H](NS(=O)(=O)c1ccc(F)cc1)CC2	.	3%[19.4 µM]	.	.	.	.
COc1ccc([C@@H]2CC(=O)c3c(O)cc(O[C@@H]4O[C@H](CO)[C@@H](O)[C@H](O)[C@H]4O[C@@H]4O[C@@H](C)[C@H](O)[C@@H](O)[C@H]4O)cc3O2)cc1	.	-8%[12 µM]	.	.	.	.
O=C(CSc1nc2ccccc2c(=O)n1Cc1ccccc1)Nc1ccc(Br)cc1C(=O)O	?	-17%	89µM*	2%[11.6 µM]	-21%	?
O=[N+]([O-])c1cc(/C=N\Nc2nccs2)ccc1O	4µM*	.	.	.	.	.
CC1=C2C(=COC(C)C2C)C(=O)C(C(=O)O)=C1O (configuration not stated)	.	1%[60.1 µM]	.	.	.	.
CC1(C)CC(=O)c2cc(C(=O)Nc3cccc4ccccc34)c(=O)[nH]c2C1	.	-3%	.	.	?	20%
COc1ccc(/C=C2\SC(=Nc3ccccc3)NC2=O)cc1	0%	.	.	.	.	.
CCC(C)NC(=O)CSc1nc2n[nH]c(C)c2c(=N)n1-c1cc(Cl)ccc1C (configuration not stated)	-25%	-7%[60.1 µM]	1%	.	-8%	-25%
CCN1/C(=C/c2ccc3cc(C)cc(C)c3[n+]2CC)Sc2cc(C)ccc21	50µM*	-24%	79µM*	18µM*	?	-26%
CCOc1ccc2nc(SCC(=O)NC(=O)NCc3ccco3)[nH]c2c1	50µM*	-23%	?	-8%	-4%	?
O=C(N/N=C/C(Cl)=C/c1ccc([N+](=O)[O-])cc1)C(=O)Nc1ccccc1C(=O)O	20µM*	?	45µM*	?	?	18µM*
Cc1cc(C)cc(C(=O)NCC(=O)OCC(=O)N2c3ccccc3NC(=O)C2(C)C)c1	14µM*	-2%	-12%	-3%	-11%	-26%
COc1ccc(C2Nc3ccc(NC(C)=O)cc3C(=O)N2Cc2cccc(Cl)c2)cc1COc1ccc(NC(C)=O)cc1 (configuration not stated)	.	-6%	.	.	-22%	26%
Cc1ccc2ncnc(NCc3ccco3)c2c1	.	-18%	.	.	-21%	?
Cc1ccc(-n2nnnc2SCC(=O)NNC(=O)c2ccc([N+](=O)[O-])cc2)cc1	5.6µM*	?	?	-13%[57.1 µM]	8%	?
CN(CC(=O)NCCc1ccc(Cl)cc1)S(=O)(=O)c1ccc2c(c1)c(=O)n(C)c(=O)n2C	14%	11%	?	8%	-1%	16%
Cc1[nH][nH]c(=O)c1C(c1c(C)[nH][nH]c1=O)c1cn(C)c2ccccc12	0%	-7%	-18%	-10%	?	2.5µM*
N#CC1=C2SCN(c3ccc(F)cc3)CN2C(=O)CC1c1cccc(F)c1 (configuration not stated)	4%	-12%	8%	-2%	-26%	-16%
SMILES	POLB inh	Pol kappa inh	Pol eta inh	WRN helicase inh	FEN1 inh	Pol iota inh
CCCN1CNc2c(c(=O)[nH]c(=S)n2CCc2ccc(Cl)c(Cl)c2)C1	.	-1%	.	.	13%	-12%
CCCCN(CCCC)S(=O)(=O)c1ccc(NC(=O)Cc2cccs2)cc1	?	?	79µM*	-5%[11.6 µM]	-14%	50µM*
Cc1nnc(NC(=O)c2nc(S(=O)(=O)Cc3ccccc3C)ncc2Cl)s1	?	-16%	56µM*	6%	2%	?
O=C(/C=C/c1ccc(Br)o1)Nc1nnc(C2CC2)s1	25µM*	.	.	.	.	.
COCCN=c1scc(-c2ccccc2)n1/N=C/c1c[nH]c2ccccc12	14%	-15%	-8%	-12%	-24%	-7%
CCNc1nc(N2CCCN(C)CC2)nc2cc(OC)c(OC)cc12	.	-1%	.	.	?	0%
CCCN(C(=O)Cc1c(C(=O)O)[nH]c2ccc(Cl)cc12)c1ccc(OCC)cc1	50µM*	-7%	-5%	.	11%	-28%
COc1cccc(CNC(=O)COC(=O)c2ccc(S(C)(=O)=O)c([N+](=O)[O-])c2)c1	.	2%	.	.	-5%	19%
Cc1ccccc1CNC(=O)Cn1ncn2nc(-c3cccs3)cc2c1=O	11%	1%	-12%	.	89µM*	?
Cc1ccc(-n2c(SCC(=O)Nc3ccc4c5c(cccc35)CC4)nc(O)cc2=O)cc1	35µM*	-24%	-12%	-15%	-5%	-28%
CC(=O)NC(Cc1c(F)c(F)c(F)c(F)c1F)C(=O)NCC(N)C(=O)c1ccccc1 (configuration not stated)	.	5%	.	.	-2%	-7%
Cc1ccccc1C(=O)N(Cc1sccc1C)C1CCS(=O)(=O)C1 (configuration not stated)	43%	1%	.	.	0%	14%
CC(=O)Nc1ccc(/C(C)=N\NC(=O)c2ccc(-c3ccccc3)cc2)cc1	40µM*	.	.	.	.	.
O=c1[nH]n2c(=O)c3c([nH]c2c1N=Nc1cccc(C(F)(F)F)c1)CCCC3	18µM*	-28%	?	-31%	?	-4%
COc1cccc(N2CCN(C(=O)CCS(=O)(=O)c3ccc4c(c3)oc(=O)n4C)CC2)c1	?	?	?	-14%	-4%	71µM*
O=C(CC1NCCC[C@H]1O)Cn1cnc2cc(Br)c(Cl)cc2c1=O (some centres not stated)	.	-3%[19.4 µM]	.	.	.	.
COc1ccccc1OCCn1c(CCNC(=O)C2CCCCC2)nc2ccccc21	.	-3%	.	.	2%	32%
